This passage reports growth results from PubChem BioAssay (NCI).

This is part of a sample that, as a whole, favours compounds with a hit. Of some 83,000 tested, about 20% had one in any assay.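 Compound tested at a single concentration for 48 hours in 96-well plates; a percent growth value below 10 was scored as active.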 Values without a mark were called inactive. Active and inactive are the calls of the source.

The experiment concerns HL-60(TB) leukemia. In words: NCI-60 one-dose screen, 48 h (100 = growth as untreated, 0 = no growth, -100 = all killed). The settings on record: 10 µM unless noted.
Consider `CC(C)(C)OC(=O)Nc1ccc(-c2cccc(Oc3ccc4nnc(Cl)n4n3)c2)cc1`, for which the growth was 64%.

Take `CNc1sc(S(=O)(=O)NC)nc1S(=O)(=O)c1ccc(C)cc1`: the growth was 101%.

Consider `COc1ccc(NC(=O)Nc2ccc3c(ccn3C(=O)c3cccc(F)c3)c2)cc1`, for which the growth was 85.2%.

As for `Nc1nc(-c2cccc([N+](=O)[O-])c2)c(N=Nc2ccc(Br)cc2)s1`, the growth is 100%.

On to `Nc1nc(Nc2ccccc2SSc2ccccc2Nc2nc(N)nc(-c3ccc4ccccc4c3)n2)nc(-c2ccc3ccccc3c2)n1`, for which the growth is 112%.

For `CC(=O)NC(C)(C)C(=O)N[C@@H](C)C(=O)NC(C)(C)C(=O)N[C@@H](C)C(=O)NC(C)(C)C(=O)N[C@@H](C)C(=O)N[C@@H](CCC(N)=O)C(=O)NC(C)(C)C(=O)N[C@H](C(=O)NC(C)(C)C(=O)NCC(=O)N[C@@H](CC(C)C)C(=O)NC(C)(C)C(=O)N1CCC[C@H]1C(=O)N[C@H](C(=O)NC(C)(C)C(=O)NC(C)(C)C(=O)N[C@@H](CCC(N)=O)C(=O)N[C@@H](CCC(N)=O)C(=O)N[C@H](CO)CC1CCCCC1)C(C)C)C(C)C`, the growth was 10.3% [5 µM].

Consider `O=C1[C@H]2Cc3c([nH]c4ccccc34)[C@@H](c3ccc(Cl)cc3)N2C(=O)CN1C1CCN(Cc2c(Cl)cccc2Cl)CC1`, for which the growth is 108%.

`C=C1CCc2nc(SCC(=O)O)ccc2N1`: the growth was 96%.

Consider `C/C(=N\O)[C@H]1C[C@]23CC[C@]4(C)[C@H](CC[C@@H]5[C@@]6(C)CC/C(=N/O)C(C)(C)[C@@H]6CC[C@]54C)[C@H]2[C@H](C)C1(C)OC3`, for which the growth was 121%.

Take `COc1ccccc1/C=C/C(=O)c1nnn(-c2ccc(F)cc2)c1C`: the growth is 31.9%.

In the case of `Fc1ccc(-c2nc(C(Cl)Cl)nc3cc(-c4ccccc4)nn23)cc1`, the growth was -8.76% (active).

Consider `CS(=O)(=O)c1nccc(-c2c(-c3cccc(OCc4ccc(Cl)c(C(F)(F)F)c4)c3)nc3sccn23)n1`, for which the growth is 12.5%.

In the case of `O=C(N/N=C/c1ccc(Br)s1)c1[nH]c2ccc(Br)cc2c1-c1ccccc1`, the growth is -43.4% (active).

`Cc1cc(=O)oc2cc(OCCCOc3ccc(/C=C/C(=O)Nc4ccc(Cl)cc4)cc3)ccc12`: the growth is 86.1%.

As for `O=S(=O)(Oc1ccc(-c2cn3ccoc3n2)cc1)C1CCCCC1`, the growth was 90.2%.

Take `O=C(NCCn1ccnc1)c1ccc(-c2nc3ccc4[nH]ncc4c3c3c2CCCC3)cc1`: the growth is 76.9%.

For the molecule `C=C(C)C(=O)O[C@H]1C[C@@]2(C)OC(=CC2=O)/C(CO)=C\[C@H]2OC(=O)C(=C)[C@H]12`, the growth is -31.2% (active).

With `Cn1ncc2ncc(-c3ccc4ncc(C#N)c(N5CCc6cc(F)c(Cl)cc65)c4c3)cc21`, the growth was 26.7%.

Take `O=C(CN1CCN(c2cc(=O)[nH]c3ccc(F)cc23)CC1)Nc1ccc(Cl)cc1`: the growth was 87.6%.

In the case of `COC(=O)C(Cc1ccccc1)NS(=O)(=O)/N=C1\NC(=O)NC1=C(Cl)Cl` (configuration not stated), the growth was 96.1%.

`C#C[C@]1(O)CC[C@H]2[C@@H]3CC=C4c5sc(C6CCOCC6)nc5CC[C@]4(C)[C@H]3CC[C@@]21C`: the growth was 56.7%.

Consider `Cn1c(SCC(=O)c2ccco2)nc2ccccc2c1=O`, for which the growth was 98.3%.

On to `C#C[C@]1(O)CC[C@H]2[C@@H]3CC=C4c5sc(Nc6cc(OC)ccc6OC)nc5CC[C@]4(C)[C@H]3CC[C@@]21C`, for which the growth is -5.2% (active).

For the molecule `C=CCn1c(SCC(=O)Nc2cccc(C(=O)/C=C/c3ccc(Cl)cc3)c2)nc2ccccc2c1=O`, the growth is 103%.

As for `C=CCn1c(SCC(=O)c2ccc(OC)cc2)nnc1-c1ccc(OC)cc1`, the growth was 90.8%.

Regarding `CC1CCc2c(sc3nc(SCC(=O)N/N=C/c4cccc(O)c4O)n(-c4ccccc4)c(=O)c23)C1` (configuration not stated), the growth was 93.6%.

For `CCCC(=O)NC(c1ccc(N(CC)CC)cc1)c1cc(C)c2cccnc2c1O` (configuration not stated), the growth is -25% (active).
